Assay [1] in a line: qHTS of pediatric cancer cell lines to identify multiple opportunities for drug repurposing: Confirmatory screen for A673 cells (AID 1347110).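 Further: cells exposed to compound for 48 h before the viability read; nearly all actives have a fitted effect of over 65% in size.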 To be noted: A673 Ewing sarcoma cell viability; series mostly up to 45.9 µM. The method in brief: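 Concentration-response curves came straight from titrations: 11 points (0.78 nM to 46 µM) for MIPE and several concentrations (0.59 nM to 46 µM) for NPC in primary, 11 points in follow-up. Readout: ATP luminescence at 48 h.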
Background: In qHTS, concentration-response curves come from the screen itself.

A short description of assay [2]: qHTS of pediatric cancer cell lines to identify multiple opportunities for drug repurposing: Confirmatory screen for SK-N-MC cells (AID 1347111).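 Further: cells exposed to compound for 48 h before the readout; nearly all actives have a fitted effect of over 70% in size.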 To be noted: SK-N-MC cell viability; series mostly up to 45.9 µM. An outline of the steps:
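Seed 500-1,000 cells/well; rest 5 h at 37 degrees C. Pin-transfer compounds, 11-point titration. Incubate 48 h. Add CellTiter-Glo, 15 min RT, read luminescence.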

Assay [3] in a line: qHTS of pediatric cancer cell lines to identify multiple opportunities for drug repurposing: Confirmatory screen for BT-12 cells (AID 1347112). Further: nearly all actives have a fitted effect of over 55% in size. To be noted: BT-12 rhabdoid tumor cells, viability; series mostly up to 45.9 µM. The method in brief: (§1)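 Cells (500-1,000/well) rested 5 h, then received compounds for 48 h; metabolically active cells were measured by CellTiter-Glo luminescence. Final concentrations spanned up to 46 µM (MIPE, 11-point) or 0.59 nM-46 µM (NPC, 8-point) in primary screens, 11-point in follow-ups.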

A short description of assay [4]: qHTS of pediatric cancer cell lines to identify multiple opportunities for drug repurposing: Confirmatory screen for DAOY cells (AID 1347114). Further: nearly all actives have a fitted effect of over 65% in size. To be noted: DAOY medulloblastoma cells viability, cytotoxicity qHTS; series mostly up to 45.9 µM. The method in brief: (§2)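 Viability measured as metabolically active cells via CellTiter-Glo luminescence following 48 hours of compound exposure, 11-point dilutions in confirmatory testing. 500-1,000 cells/well plated 5 hours before dosing; controls were DMSO and 2.3 µM bortezomib.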

A short description of assay [5]: qHTS of pediatric cancer cell lines to identify multiple opportunities for drug repurposing: Confirmatory screen for BT-37 cells (AID 1347117). Further: nearly all actives have a fitted effect of over 55% in size. To be noted: BT-37 pediatric cancer cells, viability; series mostly up to 45.9 µM. An outline of the steps:
as §1

A short description of assay [6]: qHTS of pediatric cancer cell lines to identify multiple opportunities for drug repurposing: Confirmatory screen for TC32 cells (AID 1347118).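 Further: cells exposed to compound for 48 h before the read; nearly all actives have a fitted effect of over 65% in size.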 To be noted: TC32 Ewing sarcoma cells viability qHTS; series mostly up to 45.9 µM. An outline of the steps: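 Luminescent ATP read-out (CellTiter-Glo) of metabolically active TC32 cells after 48 h exposure. Concentration-response curves came from 11-point (MIPE, 0.78 nM–46 µM) or 8-point (NPC, 0.59 nM–46 µM) primary titrations; follow-up used 11 points.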

The nature of assay [7]: qHTS of pediatric cancer cell lines to identify multiple opportunities for drug repurposing: Confirmatory screen for LAN-5 cells (AID 1347113). Further: nearly all actives have a fitted effect of over 65% in size. To be noted: LAN-5 neuroblastoma cell viability; series mostly up to 45.9 µM. The method in brief:
as §1

The nature of assay [8]: qHTS of pediatric cancer cell lines to identify multiple opportunities for drug repurposing: Confirmatory screen for NB-EBc1 cells (AID 1347115).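 Further: cells exposed to compound for 48 h before the viability read; nearly all actives have a fitted effect of over 45% in size.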 To be noted: NB-EBc1 neuroblastoma cells, viability (cytotoxicity); series mostly up to 45.9 µM. The method in brief: as §1
The nature of assay [9]: qHTS of pediatric cancer cell lines to identify multiple opportunities for drug repurposing: Confirmatory screen for SJ-GBM2 cells (AID 1347116). Further: nearly all actives have a fitted effect of over 60% in size. To be noted: SJ-GBM2 glioblastoma cells, viability; series mostly up to 45.9 µM. The method in brief: as §2
Assay [10] in a line: qHTS of pediatric cancer cell lines to identify multiple opportunities for drug repurposing: Confirmatory screen for MG 63 (6-TG R) cells (AID 1347119). Further: nearly all actives have a fitted effect of over 55% in size. To be noted: MG-63 (6-TG resistant) osteosarcoma viability; series mostly up to 45.9 µM. The method in brief: as §1

Results on 21 compounds are retold here after PubChem BioAssay (NCATS).

Inconclusive results are not listed. The source made the active and inactive calls. The call rests on the fitted dose curve; in most records, active means well fitted curve in the direction sought with a large enough effect; inconclusive means small, poorly fitted or top-dose-only effect, or another doubt; inactive means no such curve, though single readings can be large; an effect the other way counts as inactive or inconclusive.
Potency means the concentration at half of the fitted maximal effect.

For `Cc1ccc(C(=O)N(CCCN)[C@@H](c2nc3cc(Cl)ccc3c(=O)n2Cc2ccccc2)C(C)C)cc1`, the Potency in assay [1] is 0.0076 µM (active); in assay [2], 0.024 µM (active); in assay [3] it was 0.759 µM (active); in assay [4], 0.012 µM (active); in assay [5], 0.0537 µM (active); in assay [6], 0.0479 µM (active).

As for `CCC(=O)N1CCN(c2ccc(-n3c(=O)ccc4cnc5ccc(-c6cnc7ccccc7c6)cc5c43)cc2C(F)(F)F)CC1`, the Potency result in [1], in assay [3], in [7] and in [4] was “inactive” in each case. Moreover, the Potency was 9.27 µM (active) in [2] and 8.27 µM (active) in assay [6].

As to `COC(=O)[C@H](c1ccccc1Cl)N1CCc2sccc2C1`, the Potency result in assay [1], in assay [2], in assay [3], in [7], in assay [4] and in [8] was “inactive” each time. Moreover, the Potency result in assay [9], in [5] and in assay [6] was “inactive” in each case.

Consider `C[C@@H]1O[C@@H](O[C@H]2CC[C@@]3(C)[C@H](CC[C@@H]4[C@H]3C[C@@H](O)[C@]3(C)[C@@H](C5=CC(=O)OC5)CC[C@]43O)C2)C[C@H](O)[C@@H]1O[C@H]1C[C@H](O)[C@H](O[C@H]2C[C@H](O)[C@@H](O)[C@@H](C)O2)[C@H](C)O1` (stereo in doubt), for which the Potency is 0.427 µM (active) in assay [1]; 0.269 µM (active) in assay [2]; 0.17 µM (active) in [3]; 0.302 µM (active) in assay [7]; 0.302 µM (active) in assay [9]; 0.0955 µM (active) in [5]. Besides, the Potency in assay [6] was 0.17 µM (active); in assay [10], 0.0759 µM (active).

For `CC(C)(C)c1[nH]cnc1C=c1[nH]c(=O)c(=Cc2ccccc2)[nH]c1=O`, the Potency in assay [1] is 0.032 µM (active); in assay [2], 0.0101 µM (active); in [3] it was 0.202 µM (active); in assay [7] it was 0.0114 µM (active); in assay [4], 0.018 µM (active); in assay [8], 0.018 µM (active). In addition, the Potency was 0.0143 µM (active) in [5] and 0.0101 µM (active) in assay [6]. Also, the outcome in assay [9] was “inactive [at 0.556 µM]”.

Regarding `CC1(C)OC2CC3C4CC(F)C5=CC(=O)C=CC5(C)C4C(O)CC3(C)[C@]2(C(=O)CO)O1` (stereo not given in full), the Potency result in assay [1], in assay [2], in [3], in assay [7], in assay [4] and in assay [8] was “inactive” in each case. The Potency result in assay [9], in [5] and in [6] was “inactive” each time.

As to `CN(C)CC[C@H](CSc1ccccc1)Nc1ccc(S(=O)(=O)NC(=O)c2ccc(N3CCN(Cc4ccccc4-c4ccc(Cl)cc4)CC3)cc2)cc1[N+](=O)[O-]`, the Potency in assay [1] was 14.7 µM (active); in [2] it was 3.69 µM (active); in [7], 0.414 µM (active); in assay [4] it was 16.5 µM (active); in assay [6], 20.8 µM (active). Also, the Potency result in assay [3] is “inactive”.

Consider `COc1ccc(-c2ccc3ncc4c(c3c2)n(-c2ccc(N3CCNCC3)c(C(F)(F)F)c2)c(=O)n4C)cn1`, for which the Potency in assay [1] is 0.131 µM (active); in assay [2], 0.0827 µM (active); in assay [3], 7.37 µM (active); in [4], 2.33 µM (active); in assay [8], 0.928 µM (active); in assay [9], 0.465 µM (active). The Potency was 0.208 µM (active) in assay [5] and 0.0329 µM (active) in assay [6].

As for `NC(N)=Nc1nc(CSCCC(N)=NS(N)(=O)=O)cs1`, the Potency result in assay [1], in assay [2], in assay [3], in [7], in assay [4] and in assay [5] was “inactive” each time. For the same compound, the Potency result in assay [6] is “inactive”.

As for `O=C1Nc2ccc(I)cc2C1=Cc1cc(Br)c(O)c(Br)c1`, the Potency in assay [1] is 11.7 µM (active). In addition, the Potency result in assay [2], in assay [3], in assay [4], in assay [9] and in assay [5] was “inactive” throughout.

On to `CC1(C)CC(=O)c2c(C(F)(F)F)nn(-c3ccc(C(N)=O)c(NC4CCC(O)CC4)c3)c2C1` (stereo not given), for which the Potency in [1] was 0.147 µM (active); in [2], 0.165 µM (active); in assay [7], 0.185 µM (active); in [5], 0.104 µM (active); in [6], 0.165 µM (active). Also, the Potency result in [3] and in [4] was “inactive” throughout.

As to `C=C1[C@H](n2cnc3c(=O)[nH]c(N)nc32)C[C@H](O)[C@H]1CO`, the Potency entry in assay [1], in assay [3], in assay [7], in [4], in assay [8] and in assay [5] was “inactive” throughout. Besides, the Potency in assay [2] was 7.37 µM (active); in assay [6], 8.27 µM (active).

As to `CC1=C(CC(=O)O)c2cc(F)ccc2C1=Cc1ccc(S(C)=O)cc1` (stereo not given), the Potency entry in assay [1], in [2], in [3], in [7], in assay [4] and in assay [5] was “inactive” in each case. For the same compound, the Potency result in assay [6] was “inactive”.

Take `CN[C@@H]1CN(c2ccc3c(=O)c(C(=O)O)cn(-c4nccs4)c3n2)C[C@@H]1OC`: the Potency in [1] was 1.29 µM (active); in assay [2], 1.44 µM (active); in [3], 9.1 µM (active); in [7], 1.82 µM (active); in assay [4], 11.5 µM (active); in assay [9], 10.2 µM (active). The values for the Potency in assay [5] and in assay [6] were 2.57 µM (active) and 1.15 µM (active), respectively.

On to `C[C@@H]1[C@H](O)[C@@H](C)C=CC=CC=CC=CC=CC=CC=C[C@H](O[C@@H]2O[C@H](C)[C@H](O)[C@H](N)[C@@H]2O)C[C@@H]2O[C@](O)(C[C@@H](O)C[C@@H](O)[C@H](O)CC[C@@H](O)C[C@@H](O)CC(=O)O[C@H]1C)C[C@H](O)[C@@H]2C(=O)O`, for which the Potency entry in assay [1], in assay [3], in [7], in assay [4] and in assay [5] was “inactive” in each case. Further, the figures for the Potency in [2] and in assay [6] were 10.4 µM (active) and 11.7 µM (active), respectively.

Regarding `COc1cc2c(cc1OC)[C@@H]1Cc3ccc(OC)c(OC)c3CN1CC2`, the Potency entry in [1] is “inactive”.

In the case of `Cc1ccc(C(=O)N(CCCN)[C@@H](c2oc3cc(Cl)ccc3c(=O)c2Cc2ccccc2)C(C)C)cc1`, the Potency in assay [1] was 0.0019 µM (active); in [2], 0.0059 µM (active); in [3], 0.0104 µM (active); in assay [7] it was 14.7 µM (active); in assay [4], 0.0052 µM (active); in assay [8], 8.27 µM (active). In addition, the Potency in [5] is 0.0117 µM (active); in assay [6], 0.0104 µM (active); in assay [10] it was 0.0233 µM (active).

With `CC[C@]1(O)C[C@H]2CN(CCC3=c4ccccc4=N[C]3[C@@](C(=O)OC)(c3cc4c(cc3OC)N(C)[C@H]3[C@@](O)(C(N)=O)[C@H](O)[C@]5(CC)C=CCN6CC[C@]43[C@@H]65)C2)C1`, the Potency was 0.0585 µM (active) in [1]; 0.117 µM (active) in assay [2]; 0.147 µM (active) in [3]; 0.147 µM (active) in assay [7]; 0.261 µM (active) in [4]; 0.0737 µM (active) in [5]. Moreover, the Potency in assay [6] is 0.104 µM (active).

For the compound `CCCC1OC2C[C@@H]3[C@H]4CCC5=CC(=O)C=C[C@]5(C)[C@H]4C(O)C[C@]3(C)[C@]2(C(=O)CO)O1` (stereo not given in full), the Potency entry in [1], in [3] and in assay [10] was “inactive” throughout. Moreover, the Potency in assay [2] was 26.1 µM (active); in assay [9], 1.47 µM (active).

In the case of `Cc1ccc(S(=O)(=O)Nc2nc3ccccc3nc2Nc2ccc3nsnc3c2)cc1`, the Potency entry in [1] and in assay [3] was “inactive” throughout. In addition, the Potency in assay [2] is 0.256 µM (active); in [5], 1.29 µM (active); in [6], 0.229 µM (active).

Turning to `Cc1cnc(-c2cc(N3CCN(C(=O)CCS(C)(=O)=O)CC3)ncc2Cl)c(C)c1`, the Potency result in [1], in assay [2], in [3], in [7], in assay [4] and in [6] was “inactive” throughout. Moreover, in assay [5], the Potency is 29.3 µM (active).
